About 2,000 (36%) of roughly 5,500 compounds were called active. Another 18% or so got no clear call; they are omitted. No stated cut-off is given here; in the data, active means normalized growth mostly below about 0.91 (no sharp cut-off); inconclusive means no clear call, values can overlap the other calls; inactive means mostly above about 0.92. This is one part of the list.
Assay: chemical genetic growth profiling, strain panel (AID 1159580);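 further: tested at 20 µM; growth read once vehicle control cultures reached saturation at 30 °C; 1 = growth at the plate median or of vehicle wells; lower values mean less growth of the strain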
Conditions: growth OD
[1] = S. cerevisiae deletion strains, locus YAL013W, strain DEP1, hits give low values
[2] = S. cerevisiae deletion strains, locus YBR229C, strain ROT2, hits give low values
[3] = S. cerevisiae deletion strains, locus YDL101C, strain DUN1, hits give low values
[4] = S. cerevisiae deletion strains, locus YDR150W, strain NUM1, hits give low values
[5] = S. cerevisiae deletion strains, locus YEL061C, strain CIN8, hits give low values
[6] = S. cerevisiae deletion strains, locus YGR078C, strain PAC10, hits give low values
[7] = S. cerevisiae deletion strains, locus YHR030C, strain SLT2, hits give low values
[8] = S. cerevisiae deletion strains, locus YHR087W, strain rtc3, hits give low values
[9] = S. cerevisiae deletion strains, locus YJL187C, strain SWE1, hits give low values
[10] = S. cerevisiae deletion strains, locus YJR043C, strain POL32, hits give low values
[11] = S. cerevisiae deletion strains, locus YJR075W, strain HOC1, hits give low values
[12] = S. cerevisiae deletion strains, locus YKL190W, strain CNB1, hits give low values
[13] = S. cerevisiae deletion strains, locus YLR039C, strain RIC1, hits give low values
[14] = S. cerevisiae deletion strains, locus YLR058C, strain SHM2 (second series), hits give low values
[15] = S. cerevisiae deletion strains, locus YLR085C, strain ARP6, hits give low values
[16] = S. cerevisiae deletion strains, locus YLR262C, strain YPT6, hits give low values
[17] = S. cerevisiae deletion strains, locus YML094W, strain GIM5, hits give low values
[18] = S. cerevisiae deletion strains, locus YMR219W, strain ESC1, hits give low values
[19] = S. cerevisiae deletion strains, locus YMR263W, strain SAP30, hits give low values
[20] = S. cerevisiae deletion strains, locus YNL153C, strain GIM3, hits give low values
[21] = S. cerevisiae deletion strains, locus YNL298W, strain CLA4 (second series), hits give low values
[22] = S. cerevisiae deletion strains, locus YNL322C, strain KRE1, hits give low values
[23] = S. cerevisiae deletion strains, locus YNR030W, strain Alg12, hits give low values
[24] = S. cerevisiae deletion strains, locus YOL006C, strain TOP1, hits give low values
[25] = S. cerevisiae deletion strains, locus YPL055C, strain LGE1, hits give low values
[26] = S. cerevisiae deletion strains, locus YPL241C, strain CIN2, hits give low values
[27] = S. cerevisiae deletion strains, locus YPR135W, strain CTF4, hits give low values
[28] = S. cerevisiae strains, strain wild type, hits give low values
[29] = S. cerevisiae deletion strains, locus YCL061C, strain MRC1, hits give low values

Measured: normalized growth

CSc1ncc(C#N)c2nc(-c3ccc(N(C)C)cc3)nn12
inactive: [1] 1.01 | [2] 0.991 | [3] 0.974 | [4] 0.966 | [5] 1 | [6] 0.983 | S. cerevisiae deletion strains, locus YGR229C, strain SMI1, hits give low values 1 | [7] 1 | [8] 1.05 | [9] 1.01 | [10] 0.975 | [11] 0.994 | [12] 1.01 | [13] 1.08 | [14] 1.02 | [15] 1.02 | [16] 1.09 | [17] 1.05 | [18] 1.01 | [19] 1.01 | [20] 0.985 | [21] 1.04 | [22] 1 | [23] 1.03 | [24] 1.04 | [25] 1.01 | [26] 1.01 | [27] 0.968 | [28] 1

Fc1cc(F)cc(COc2cc(Cl)cc(Cl)c2)c1
active: [7] 0.522 | [26] 0.832
inactive: [1] 1 | [2] 0.987 | [29] 0.96 | [3] 1.01 | S. cerevisiae deletion strains, locus YDL134C, strain PPH21, hits give low values 0.992 | [4] 0.885 | [5] 1.01 | [6] 0.96 | [8] 0.959 | [9] 0.968 | [10] 0.985 | [11] 0.913 | [12] 0.967 | [13] 1.01 | [14] 0.972 | [15] 0.822 | [16] 0.943 | [17] 1.01 | [18] 0.984 | [19] 0.97 | S. cerevisiae deletion strains, locus YMR307W, strain GAS1, hits give low values 0.739 | [20] 1 | [21] 0.919 | [22] 0.987 | [23] 0.928 | [24] 0.8 | [25] 0.922 | [27] 0.886 | [28] 0.96

O=S(=O)(Oc1ccc(OCc2ccccc2)cc1)c1cc(Cl)cc(Cl)c1
inactive: [1] 1.01 | [2] 1.01 | [29] 1.01 | [3] 0.987 | [4] 1 | [5] 0.959 | [6] 1 | [7] 0.881 | [8] 0.983 | [9] 1 | [10] 1.01 | [11] 1.01 | [13] 1.01 | [14] 1.01 | [15] 0.943 | [16] 0.985 | [17] 0.966 | [18] 0.993 | [19] 1.01 | [20] 0.998 | [21] 1.01 | [22] 1 | [23] 0.998 | [24] 0.779 | [25] 0.969 | [26] 1 | [27] 0.988 | [28] 1

Source: PubChem BioAssay AID1159580 (chemical genetic matrix, 2015)
